# In PubChem BioAssay (NCATS):
# Records with an inconclusive call do not appear. Where a call stands in place of a potency, no number is given. The source made the active and inactive calls. Unless noted, calls follow the shape of the full dose curve.
# Key:
# [1] = molecular target: Glucocorticoid receptor (Homo sapiens) (UniProt P04150); assay: qHTS assay for small molecule antagonists of glucocorticoid receptor signaling (AID 588533; active = well fitted inhibition curve with a large enough effect in the signal ratio, with a control signal flat, not every such curve was filed as active; the % refers to the signal ratio;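 also: cells stimulated with 2 nM dexamethasone as agonist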)
# Summary of the method: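 Antagonist-mode qHTS: compound titrations added to GRE-bla HeLa cells, then dexamethasone 2 nM final; 18 h, 37 C. CCF4 FRET fluorescence normalized to dexamethasone and DMSO; IC50 from Hill fit.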
# [2] = qHTS assay for small molecule antagonists of peroxisome proliferator-activated receptor delta signaling (AID 588535; active = well fitted inhibition curve with a large enough effect in the signal ratio, with a control signal flat, not every such curve was filed as active; the % refers to the signal ratio;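 as to max response: cells co-treated with a PPAR-delta agonist as stimulator during compound exposure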); details: HEK293T PPARd-UAS-bla, beta-lactamase FRET ratio, 18 h; 460 nm channel
# Summary of the method: (§1)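 HEK293T PPAR-delta-UAS-bla cells, 4000/well, 2% charcoal/dextran FBS; 5 h 37 C; cpd titration; 18 h 37 C; CCF4 2 h RT; FI 460/530 nm; Hill fit → IC50, efficacy.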
# [3] = molecular target: Peroxisome proliferator-activated receptor delta (Homo sapiens) (UniProt Q03181); assay: as above
# Summary of the method: as §1
# [4] = molecular target: Peroxisome proliferator-activated receptor gamma (Homo sapiens) (UniProt P37231); assay: qHTS assay for small molecule agonists of peroxisome proliferator-activated receptor gamma signaling (AID 588536; active = well fitted curve in the direction sought with a large enough effect in the signal ratio, with a control signal flat, not every such curve was filed as active; the % refers to the signal ratio)
# Summary of the method: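 HEK293 UAS-bla reporter line, 1% charcoal/dextran FBS; titration, 16 h, 37 C; CCF4 loading 2 h RT; fluorescence 460/530 nm. Normalized to rosiglitazone 2 uM = 100%, DMSO = 0%.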
# [5] = molecular target: Peroxisome proliferator-activated receptor gamma (Homo sapiens) (UniProt P37231); assay: qHTS assay for small molecule antagonists of peroxisome proliferator-activated receptor gamma signaling (AID 588537; active = well fitted inhibition curve with a large enough effect in the signal ratio, with a control signal flat, not every such curve was filed as active; the % refers to the signal ratio;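 also: reporter cells co-stimulated with 50 nM rosiglitazone agonist during compound treatment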)
# Summary of the method: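 Antagonist mode, beta-lactamase reporter in HEK293; charcoal/dextran FBS 1%; 3000 cells/well, 37 C 6-6.5 h; cpd titration + rosiglitazone 50 nM final, 16 h 37 C; CCF4, 2 h RT; 460/530 nm; Hill fit → IC50, efficacy.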
# [6] = molecular target: Vitamin D3 receptor (Homo sapiens) (UniProt P11473); assay: qHTS assay for small molecule antagonists of vitamin D receptor signaling (AID 588541);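 also: receptor activated by calcitriol during compound treatment; series mostly up to about 77 µM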
# Summary of the method: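 Antagonist-mode beta-lactamase reporter assay: HEK293T VDR-UAS-bla cells were exposed to titrated compound alongside 1-alpha,25-dihydroxyvitamin D3 at 3 nM final for 16 h. Values were normalized to the 50 nM agonist control and DMSO basal, with IC50 and efficacy from Hill equation fits.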
# [7] = qHTS assay for small molecule agonists of retinoid X receptor alpha signaling (AID 588544); details: HEK293T RXRa-UAS-bla, beta-lactamase reporter, 18 h; 530 nm emission
# [8] = molecular target: Retinoic acid receptor RXR-alpha (Homo sapiens) (UniProt P19793); assay: as above
# [9] = qHTS assay for small molecule antagonists of retinoid X receptor alpha signaling (AID 588546; active = well fitted inhibition curve with a large enough effect in the signal ratio, with a control signal flat, not every such curve was filed as active; the % refers to the signal ratio;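 also: cells stimulated with 9-cis-retinoic acid as agonist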); details: HEK293T RXRa-UAS-bla, beta-lactamase ratio, antagonist mode; measured here: W530 green channel, cytotoxicity proxy
# Summary of the method: (§2)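 Beta-lactamase reporter inhibition, read as CCF4 fluorescence ratio (ex 405, em 460/530 nm) after 2 h at RT. HEK293T UAS-bla cells, 2500/well, were stimulated with 9-cis-RA at 500 or 100 nM final alongside test compound for 18 h at 37 C.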
# [10] = molecular target: Retinoic acid receptor RXR-alpha (Homo sapiens) (UniProt P19793); assay: as above; details: HEK293T RXRa-UAS-bla, beta-lactamase ratio, antagonist mode
# Summary of the method: as §2
# Sequence of Retinoic acid receptor RXR-alpha (Homo sapiens) (P19793 whole entry, looked up): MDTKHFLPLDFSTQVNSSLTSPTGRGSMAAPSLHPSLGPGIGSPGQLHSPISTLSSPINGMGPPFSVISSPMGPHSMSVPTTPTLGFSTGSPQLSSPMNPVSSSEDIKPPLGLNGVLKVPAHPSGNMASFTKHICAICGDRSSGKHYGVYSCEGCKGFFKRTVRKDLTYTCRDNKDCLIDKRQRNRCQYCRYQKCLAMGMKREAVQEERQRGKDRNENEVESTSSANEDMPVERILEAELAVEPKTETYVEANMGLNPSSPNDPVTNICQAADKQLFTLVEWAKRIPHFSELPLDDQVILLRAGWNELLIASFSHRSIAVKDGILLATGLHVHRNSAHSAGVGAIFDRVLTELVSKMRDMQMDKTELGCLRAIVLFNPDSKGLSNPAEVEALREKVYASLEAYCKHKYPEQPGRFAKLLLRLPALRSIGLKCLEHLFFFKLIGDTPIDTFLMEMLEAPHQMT
# Sequence of Glucocorticoid receptor (Homo sapiens) (P04150 whole entry, looked up): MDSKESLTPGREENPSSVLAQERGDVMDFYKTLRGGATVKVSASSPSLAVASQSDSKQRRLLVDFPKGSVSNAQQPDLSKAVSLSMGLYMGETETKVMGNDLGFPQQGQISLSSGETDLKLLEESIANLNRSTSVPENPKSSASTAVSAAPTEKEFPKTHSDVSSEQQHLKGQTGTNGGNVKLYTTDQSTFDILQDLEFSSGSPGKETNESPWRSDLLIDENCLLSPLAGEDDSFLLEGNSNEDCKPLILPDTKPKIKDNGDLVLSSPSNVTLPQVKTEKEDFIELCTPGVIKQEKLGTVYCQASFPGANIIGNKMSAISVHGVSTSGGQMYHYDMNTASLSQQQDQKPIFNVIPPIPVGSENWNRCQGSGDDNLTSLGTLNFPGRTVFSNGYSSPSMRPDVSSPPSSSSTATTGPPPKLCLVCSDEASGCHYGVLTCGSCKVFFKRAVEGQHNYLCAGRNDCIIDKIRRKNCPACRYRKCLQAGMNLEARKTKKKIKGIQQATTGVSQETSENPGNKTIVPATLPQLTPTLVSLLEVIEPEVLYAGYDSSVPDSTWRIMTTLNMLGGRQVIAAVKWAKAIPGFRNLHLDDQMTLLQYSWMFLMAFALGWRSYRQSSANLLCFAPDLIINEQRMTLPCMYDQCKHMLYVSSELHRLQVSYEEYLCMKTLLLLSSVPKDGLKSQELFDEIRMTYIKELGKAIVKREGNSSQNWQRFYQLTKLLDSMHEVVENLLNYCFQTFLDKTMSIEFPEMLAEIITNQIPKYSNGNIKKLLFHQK
# Sequence of Peroxisome proliferator-activated receptor gamma (Homo sapiens) (P37231 whole entry, looked up): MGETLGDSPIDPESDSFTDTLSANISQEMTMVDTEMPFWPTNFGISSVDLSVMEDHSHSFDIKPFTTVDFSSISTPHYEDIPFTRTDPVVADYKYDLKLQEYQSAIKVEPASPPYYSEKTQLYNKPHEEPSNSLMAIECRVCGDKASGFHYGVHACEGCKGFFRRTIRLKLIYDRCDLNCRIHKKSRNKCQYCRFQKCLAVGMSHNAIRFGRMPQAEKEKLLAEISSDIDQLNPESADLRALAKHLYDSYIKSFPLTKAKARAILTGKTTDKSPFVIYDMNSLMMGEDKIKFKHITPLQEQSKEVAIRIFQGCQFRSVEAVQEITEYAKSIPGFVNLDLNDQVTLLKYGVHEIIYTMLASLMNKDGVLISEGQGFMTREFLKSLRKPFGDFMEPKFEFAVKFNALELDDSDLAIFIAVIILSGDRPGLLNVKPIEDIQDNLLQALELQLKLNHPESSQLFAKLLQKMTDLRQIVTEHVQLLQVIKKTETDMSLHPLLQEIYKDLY
# Sequence of Peroxisome proliferator-activated receptor delta (Homo sapiens) (Q03181 whole entry, looked up): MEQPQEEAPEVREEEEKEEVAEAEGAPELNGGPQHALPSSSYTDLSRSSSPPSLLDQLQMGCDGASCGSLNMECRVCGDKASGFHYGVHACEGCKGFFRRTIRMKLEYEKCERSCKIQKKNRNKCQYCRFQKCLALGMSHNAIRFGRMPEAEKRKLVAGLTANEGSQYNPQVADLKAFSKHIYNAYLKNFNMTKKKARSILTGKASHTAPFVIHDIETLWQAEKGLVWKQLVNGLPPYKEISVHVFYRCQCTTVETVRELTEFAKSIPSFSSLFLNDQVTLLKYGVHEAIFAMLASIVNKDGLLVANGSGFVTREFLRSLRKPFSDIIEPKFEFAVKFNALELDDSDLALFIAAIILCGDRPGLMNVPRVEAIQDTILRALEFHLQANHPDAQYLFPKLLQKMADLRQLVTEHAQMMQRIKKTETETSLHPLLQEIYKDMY
# Sequence of Vitamin D3 receptor (Homo sapiens) (P11473 whole entry, looked up): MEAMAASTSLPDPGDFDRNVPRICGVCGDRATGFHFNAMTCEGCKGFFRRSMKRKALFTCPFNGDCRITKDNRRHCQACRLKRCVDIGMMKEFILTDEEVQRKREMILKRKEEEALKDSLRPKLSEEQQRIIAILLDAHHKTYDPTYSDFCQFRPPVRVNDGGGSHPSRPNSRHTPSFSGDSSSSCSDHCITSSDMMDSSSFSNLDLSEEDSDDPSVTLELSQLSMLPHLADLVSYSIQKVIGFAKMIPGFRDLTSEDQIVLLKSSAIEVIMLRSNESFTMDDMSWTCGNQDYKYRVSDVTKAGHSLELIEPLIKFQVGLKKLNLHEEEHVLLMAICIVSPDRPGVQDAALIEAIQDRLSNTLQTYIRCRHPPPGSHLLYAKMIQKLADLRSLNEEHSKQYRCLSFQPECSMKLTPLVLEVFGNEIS
SMILES,outcome [1],max response [2],outcome [3],outcome [4],Potency [5],outcome [6],max response [7],outcome [8],max response [9],max response [10]
NNC(=O)c1ccncc1,inactive,0.593%,inactive,inactive,inactive,inactive,1.41%,inactive,1.75%,3.12% (inactive)
CC(=O)CC(c1ccccc1)c1c(O)c2ccccc2oc1=O (stereo not given),–,–,–,–,–,–,2.14%,inactive,-2.55%,8.9% (inactive)
C[C@]12C=CC(=O)C=C1CC[C@@H]1[C@@H]2C(=O)C[C@@]2(C)[C@H]1CC[C@]2(O)C(=O)CO,–,–,–,inactive,–,inactive,13.7%,inactive,4.53%,-10.9% (inactive)
Nc1nc(N)c2nc(CNc3ccc(C(=O)NC(CCC(=O)O)C(=O)O)cc3)cnc2n1 (stereo not given),inactive,44.5%,inactive,–,–,inactive,–,–,–,–
S=P(N1CC1)(N1CC1)N1CC1,inactive,6.13%,inactive,inactive,inactive,inactive,-19.8%,inactive,–,–
Cc1ncc([N+](=O)[O-])n1CCO,–,-0.982%,inactive,inactive,–,–,1.6%,inactive,-7.09%,26.4% (inactive)
OC(Cn1cncn1)(Cn1cncn1)c1ccc(F)cc1F,inactive,–,–,inactive,inactive,inactive,-28.2%,inactive,-2.01%,6.23% (inactive)
Cc1cc(NS(=O)(=O)c2ccc(N)cc2)no1,inactive,–,–,inactive,–,inactive,12.4%,inactive,-9.35%,6.61% (inactive)
CC[C@H](C)C(=O)O[C@H]1C[C@@H](C)C=C2C=C[C@H](C)[C@H](CC[C@@H]3C[C@@H](O)CC(=O)O3)[C@H]21,–,–,–,inactive,–,inactive,–,–,–,–
CC(=O)Oc1ccccc1C(=O)Nc1ncc([N+](=O)[O-])s1,–,-31.7%,inactive,–,–,–,–,–,–,–
N=C(N)c1ccc(OCCCCCOc2ccc(C(=N)N)cc2)cc1,inactive,-25.7%,inactive,–,–,inactive,18.8%,inactive,–,–
Cc1nnc(NS(=O)(=O)c2ccc(N)cc2)s1,–,–,–,inactive,–,inactive,-10.5%,inactive,-2.81%,-2.27% (inactive)
